The target of this assay is Runt-related transcription factor 1 (Homo sapiens) + Core-binding factor subunit beta (Homo sapiens) (UniProt Q01196+Q13951). Kind of assay: inhibitors of RUNX1 Runt–CBFb-SMMHC binding, primary screen, biochemical, FRET, Cerulean-Runt, Venus-CBFb-SMMHC, uHTS (AID 1434).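 Further: 0% = DMSO wells and 100% = wells with excess untagged CBFb-SMMHC; inhibitors lower the FRET ratio by blocking Runt binding to CBFb-SMMHC.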 As to conditions: Cerulean-Runt/Venus-CBFb-SMMHC FRET ratio 530/480, 1 h, at 20 µM, stronger effect = higher value.

These results are taken from PubChem BioAssay AID1434 (Sanford-Burnham Center for Chemical Genomics, 2008).

The structures appear in SMILES notation. The campaign covered roughly 220,000 compounds. About 1,600 (0.73%) were called active.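 How the source made its calls: active means mean inhibition across duplicate retests at 20 µM reaching about 50% (limit read from the data); inactive means the rest, inconclusive results apart.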 The entries come from a sample that favours actives as a whole.

Sequence of Runt-related transcription factor 1 (Homo sapiens) + Core-binding factor subunit beta (Homo sapiens) (Q01196 whole entry, looked up): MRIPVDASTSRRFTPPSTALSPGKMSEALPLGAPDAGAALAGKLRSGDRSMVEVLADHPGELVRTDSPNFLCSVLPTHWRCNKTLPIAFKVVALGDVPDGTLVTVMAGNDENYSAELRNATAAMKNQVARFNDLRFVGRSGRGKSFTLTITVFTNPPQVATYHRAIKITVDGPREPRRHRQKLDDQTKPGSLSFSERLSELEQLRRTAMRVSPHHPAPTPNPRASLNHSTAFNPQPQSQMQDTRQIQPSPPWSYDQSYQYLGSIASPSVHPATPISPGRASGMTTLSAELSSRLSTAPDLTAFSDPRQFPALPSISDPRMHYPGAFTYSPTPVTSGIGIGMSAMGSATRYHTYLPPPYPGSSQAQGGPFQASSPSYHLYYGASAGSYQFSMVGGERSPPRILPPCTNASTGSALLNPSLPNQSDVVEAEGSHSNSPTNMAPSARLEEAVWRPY
Sequence of Runt-related transcription factor 1 (Homo sapiens) + Core-binding factor subunit beta (Homo sapiens) (Q13951 whole entry, looked up): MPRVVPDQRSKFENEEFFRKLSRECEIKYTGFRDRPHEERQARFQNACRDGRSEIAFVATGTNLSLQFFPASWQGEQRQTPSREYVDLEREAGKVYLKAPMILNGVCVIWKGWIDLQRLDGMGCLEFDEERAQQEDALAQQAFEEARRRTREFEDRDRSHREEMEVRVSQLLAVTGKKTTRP

One may read the inhibition as the change of the read-out against control, counted positive when it falls. Consider `CCCn1c(=O)c2c(C(F)(F)F)cc(-c3cccs3)nc2n(CCC)c1=O`, for which the inhibition was 1.9% (inactive). For the compound `CC(=O)c1cc(C#N)c(N2CCCCC2)nc1C`, the inhibition is -1.4% (inactive). For the compound `CC(C)Cn1c(N)c(C(=O)NCc2cccs2)c2nc3ccccc3nc21`, the inhibition was 72.8% (active). Besides, the inhibition (retest duplicate average) stood at 89.8%. With `NC(=O)C1(C(N)=O)OC1c1ccc(Cl)cc1Cl` (centres undefined), the inhibition is 1% (inactive).

As to `CC(Sc1nc2ccccc2c(=O)n1Cc1ccco1)C(=O)c1ccccc1` (centres undefined), the inhibition was 2.5% (inactive). With `NC(=O)COc1ccc2c3c(c(=O)oc2c1)CCCCC3`, the inhibition is -10.6% (inactive). Still for that read-out and setting: the result for `CCN1CC=C2C(C#N)=C(N)C(C#N)(C#N)[C@H](c3ccoc3)[C@H]2C1` reads -20.7% (inactive); that for `Cc1[nH]c2ccccc2c1/C=N/NC(=O)CNC(=O)c1ccc2c(c1)OCO2`, 1.7% (inactive); that for `CN1CCN(Cc2c(O)ccc3c2oc(=O)c2ccccc23)CC1`, -13.8% (inactive). `CCn1c(=N)c(C(=O)NCCCOC)cc2c(=O)n3cccc(C)c3nc21`: the inhibition was 58.1% (active). For the same compound, the inhibition (retest duplicate average) turned out to be 72.9%. On to `Cc1ccnc(N2CCC(C(=O)NC3CCCCCC3)CC2)n1`, for which the inhibition is 0.3% (inactive). Take `COCc1ccc(C(=O)N2CCc3c([nH]c4ccccc34)C2c2ccccn2)s1` (centres undefined): the inhibition is 2.3% (inactive).

With `CCCCN1C(=O)/C(=C/C=C2/C=Cc3ccccc3N2CC)SC1=S`, the inhibition is -1.7% (inactive).

`Cc1cc(C)nc(SCc2cn3c(C)cc(C)nc3n2)n1`: the inhibition was -4% (inactive).

`O=C(CCCO)N/N=C/c1cc(Br)ccc1O`: the inhibition is 14.5% (inactive). Take `O=C(CCc1ccccc1)NNc1ccc(F)cc1`: the inhibition was -0.8% (inactive). For `Cc1cccc(NC(=S)NCc2ccc3[nH]c4c(c3c2)CCCC4)c1`, the inhibition was -0.9% (inactive). Regarding `COc1cc(C(=O)N[C@@H](C)C(=O)NCc2ccco2)cc(OC)c1OC`, the inhibition was -2.9% (inactive). Turning to `CCOC(=O)c1c(Cc2ccc(Cl)cc2)c[nH]c1C`, the inhibition is -2.1% (inactive). As for `COc1cc(COCC(O)CN2CCN(Cc3ccc4c(c3)OCO4)CC2)cc(OC)c1OC` (centres undefined), the inhibition is 1.8% (inactive).

For the compound `Cc1cc(C)c2c3c(sc2n1)C(c1ccccc1)C(C#N)=C(N)O3` (centres undefined), the inhibition is 113% (active). Moreover, the inhibition (retest duplicate average) was determined as 141%. On to `COc1ccc(CNC(=O)c2cc3c(=O)n4ccccc4nc3n(CC3CCCO3)c2=N)cc1` (centres undefined), for which the inhibition is 92.1% (active). Besides, the inhibition (retest duplicate average) was 159%. With `COc1ccc(C2=NN(c3ccccc3)C(c3cccs3)C2)cc1` (centres undefined), the inhibition was 6% (inactive). Turning to `Cc1ccc(-n2c(=O)c(C#N)cc3c(=O)n4ccccc4nc32)cc1C`, the inhibition was 58.7% (active). Besides, the inhibition (retest duplicate average) stood at 72.9%. For the compound `CCC(C)(C)n1nnnc1C(c1cccs1)N1CCN(Cc2ccccc2)CC1` (centres undefined), the inhibition is 3.1% (inactive). On to `N#CC1=C(N)Oc2c(ccc3cccnc23)C1c1ccncc1` (centres undefined), for which the inhibition is -1.6% (inactive).

Take `N#Cc1c(N)n(CCOC(=O)c2ccc(Cl)cc2)c2nc3ccccc3nc12`: the inhibition is 116% (active). Besides, for the setting “retest duplicate average”, the inhibition was 152%. As to `CC(=O)Cc1nsc(NC(=O)c2ccc(Cl)cc2Cl)n1`, the inhibition was -0.9% (inactive).

Consider `Fc1cc(F)c2nc(Nc3nc4c(F)cccc4s3)sc2c1`, for which the inhibition is 4.2% (inactive). Same read-out and setting: the result for `COCCCNC(=S)NC(=O)c1ccc([N+](=O)[O-])cc1` reads 4.6% (inactive).

With `CN(C(=O)CSc1nnc(-c2c[nH]c3ccccc23)o1)C1CCS(=O)(=O)C1` (centres undefined), the inhibition was 2.4% (inactive).

As to `CC(C)(C)c1ccc(C(=O)NCC(=O)OCN2C(=O)c3ccccc3C2=O)cc1`, the inhibition was 4.7% (inactive).

Take `CN(C)CCCn1c(N)c(C#N)c2nc(C#N)c(C#N)nc21`: the inhibition was 78.7% (active). In addition, the inhibition (retest duplicate average) stood at 69.9%. Regarding `COc1cccc(C(=O)Nc2ccc(N3CCCC3)cc2)c1`, the inhibition is 5.7% (inactive). Take `CNC(=O)c1cc2c(ccc3ccccc32)oc1=N`: the inhibition is 82.8% (active). Also, the inhibition (retest duplicate average) was determined as 162%.

As to `COc1ccc(CCNC(=O)Cn2c(=O)n(CC3CCCO3)c(=O)c3ccccc32)cc1OC` (centres undefined), the inhibition is -0.7% (inactive). Regarding `O=C(COC(=O)/C=C/c1cccc(Cl)c1)NCCc1ccccc1`, the inhibition is 0.9% (inactive). Take `COC(=O)C1=CN(C)C=C(C(=O)OC)C1c1ccc(Cl)cc1Cl`: the inhibition is 60.9% (active). Further, where the note is “retest duplicate average”, the inhibition is 91.8%. Regarding `COc1ccc2c(CN3CCN(S(=O)(=O)c4cccs4)CC3)cc(=O)oc2c1`, the inhibition is 12.6% (inactive). Consider `Cc1ccc(-n2ncc3c(=O)n(-c4ccc(C)c(C)c4)c(-c4ccco4)nc32)cc1`, for which the inhibition is 1.4% (inactive).

Consider `Cc1cc(NCc2ccco2)n2c(nc3ccccc32)c1C#N`, for which the inhibition is 86.1% (active). For the same compound, the inhibition (retest duplicate average) was found to be 66%. As to `C/C(=N/OC(=O)c1c(-c2c(F)cccc2Cl)noc1C)c1cnccn1`, the inhibition is 0.1% (inactive). On to `CC(C)OCCCNC(=O)c1cc(Sc2ccc(F)cc2)nc2ccccc12`, for which the inhibition was 0.5% (inactive).

In the case of `CCN(CC)c1ccc2cc(C(=O)O)c(=O)oc2c1`, the inhibition is 77.6% (active). Further, where the note is “retest duplicate average”, the inhibition stood at 71.5%. Consider `COC(=O)/C=C\C(=O)Nc1cccc([N+](=O)[O-])c1`, for which the inhibition is 56% (active). Moreover, the inhibition (retest duplicate average) worked out at 62.5%. `COc1ccc2cc1Oc1ccc(cc1)C[C@H]1c3cc(c(OC)cc3CCN1C)Oc1c(O)c(OC)cc3c1[C@H](C2)N(C)CC3`: the inhibition was -0.6% (inactive). Regarding `CCOc1ccc2nc(N3CCCN(C(=O)Nc4ccccc4C)CC3)c(C#N)cc2c1`, the inhibition is 61.6% (active). Moreover, the inhibition (retest duplicate average) was 71.5%. For the compound `COc1cccc(/C=C/c2ccc3ccccc3n2)c1OC(C)=O`, the inhibition is -3.2% (inactive). Same read-out and setting: the result for `Cc1ccc(S(=O)(=O)NCCc2nnc3ccc(SCc4cccnc4)nn23)cc1` reads -6.7% (inactive). In the case of `O=C(Cn1c(-c2ccccn2)nc2ccccc21)NCCN1CCOCC1`, the inhibition is -0.1% (inactive). `CCN1C(=O)/C(=C\N2CCN(c3ccccc3)CC2)SC1=S`: the inhibition was -1.5% (inactive).

On to `CCCC(=O)Nc1nnc(-c2ccccc2)o1`, for which the inhibition was 0.5% (inactive). On to `Cc1c(CCOC(=O)c2cc([N+](=O)[O-])ccc2Cl)sc[n+]1CCCCS(=O)(=O)[O-]`, for which the inhibition is -0.3% (inactive). Still for that read-out and setting: in the case of `Cc1cc(C)c2nc(SCCC#N)nc(C)c2c1` it was -2.1% (inactive); in that of `COc1ccc2c(CC(=O)OCC(=O)NC(N)=O)coc2c1`, 2.1% (inactive). On to `O=C(CC1CCCCC1)NCc1ccc(F)cc1`, for which the inhibition is -2% (inactive). Still for that read-out and setting: in the case of `CS(=O)(=O)N(CC(O)Cn1c2ccccc2c2ccccc21)c1cccc2ccccc12` (centres undefined) it was 1.2% (inactive); in that of `O=C(CN1CCN(S(=O)(=O)/C=C/c2ccccc2)CC1)Nc1ccc(N2CCOCC2)cc1`, 1.4% (inactive); in that of `O=C(C1CCCO1)N1CCN(C(=S)NC2CC2)CC1` (centres undefined), -0.8% (inactive). Take `COc1ccc2nc(N3CCCC(O)C3)c(C#N)cc2c1` (centres undefined): the inhibition was 65% (active). For the same compound, the inhibition (retest duplicate average) turned out to be 72.9%. Turning to `CCN(CC)c1ccc2oc(=O)c(C)nc2c1`, the inhibition is -81.6% (inactive). `Oc1ccc(Br)cc1C=Nc1ccc2[nH]ncc2c1`: the inhibition was 75.6% (active). The inhibition (retest duplicate average) amounted to 86.7%. Turning to `N#Cc1c(C(F)(F)F)cc(-c2ccccc2)nc1SCC(=O)N1CCOCC1`, the inhibition is -9.3% (inactive). As to `N/C(=N\OC(=O)CC1CCCCC1)c1ccccc1`, the inhibition is 3.7% (inactive).

On to `COC(=O)C1=C(C)OC(N)=C(C#N)C1c1cc(OC)ccc1OC` (centres undefined), for which the inhibition was -18.1% (inactive).

For `CC(=O)Nc1ccc(Sc2ccccc2C(=O)N2CCCC2)cn1`, the inhibition is -3.9% (inactive). Consider `CN(C)c1nc(N)nc(Cn2nnc(-c3ccc(C(F)(F)F)cc3)n2)n1`, for which the inhibition is 1.3% (inactive). As for `COCCCn1c2nc3ccccc3nc2c2c(=O)n(Cc3ccc(Cl)cc3)c(C)nc21`, the inhibition is 7.3% (inactive). For the compound `O=c1cc(CN2CCN(S(=O)(=O)/C=C/c3ccccc3)CC2)c2ccc(O)cc2o1`, the inhibition was 130% (active). Moreover, the inhibition (retest duplicate average) was determined as 146%. Regarding `CC1CC(C)CN(S(=O)(=O)c2cccc(C(=O)N3C(=O)c4cccc(N)c4C3=O)c2)C1` (centres undefined), the inhibition is 61.6% (active). Moreover, the inhibition (retest duplicate average) turned out to be 72.9%. Regarding `CCCCCCc1cc2cc(-c3nnc(-c4ccccc4)o3)c(=O)oc2cc1O`, the inhibition is 80.9% (active). Also, for the setting “retest duplicate average”, the inhibition amounted to 146%. In the case of `COc1ccccc1/C=C/C1=NC(=C\N(C)C)/C(=O)O1`, the inhibition was 89.1% (active). Further, the inhibition (retest duplicate average) came out at 91.9%. As to `COc1ccc(Cc2nnc(NC(=O)c3cc(OC)c(OC)c(OC)c3)s2)cc1OC`, the inhibition is -2% (inactive). With `CC(C)(C)c1ccc(C(=O)NCCn2c(N)c(C#N)c3nc4ccccc4nc32)cc1`, the inhibition is 114% (active). The inhibition (retest duplicate average) turned out to be 128%. Consider `CNC(=O)C(NC(=O)c1ccccc1)=C(C)C`, for which the inhibition is -2.9% (inactive). The same measure, in the same setting: in the case of `COc1ccc(CCNC(=O)c2ccco2)cc1` it was -1.4% (inactive); in that of `COc1ccc(CCn2c(-c3ccco3)nc3nc4ccccc4nc32)cc1OC`, -7.1% (inactive); in that of `O=C(CN1CCc2ccccc21)NC(c1ccccc1)c1ccccc1`, -0.8% (inactive).

As to `CCCn1c(N)c(C(=O)CSc2nnc(-c3cccnc3)n2-c2ccc(C)cc2C)c(=O)[nH]c1=O`, the inhibition was 0.2% (inactive). On to `CCC(C)OC(=O)C(C)Oc1ccc(-c2ccccc2)cc1` (centres undefined), for which the inhibition was -4.2% (inactive). With `CC(C)n1c(-c2ccncc2)n[nH]c1=S`, the inhibition was -1.2% (inactive). In the case of `Cc1cc(=O)[nH]c(N/N=C/c2c(C)nn(-c3ccccc3Cl)c2Cl)n1`, the inhibition was -3% (inactive).

Consider `CCN(CC)CCC(c1cc(OC)c(OC)c(OC)c1)c1c(OC)cc(OC)c2c(-c3ccccc3)cc(=O)oc12` (centres undefined), for which the inhibition was 1.1% (inactive). Same read-out and setting: in the case of `O=C(Nc1ccc(Cl)cc1)Nc1nnc(/C=C/c2ccccc2)s1` it was 6.5% (inactive); in that of `N#CC1=C(N)OC2=C(C(=O)CCC2)C1C1CC=CCC1` (centres undefined), 4.6% (inactive). Turning to `Cc1ccc2nc(COc3ccc(N(C)S(=O)(=O)c4ccccc4)cc3)cc(=O)n2c1`, the inhibition was 7.6% (inactive). For `Cc1cc(C)n(CC(C)NCc2c(C(=O)N3CCOCC3)nc3c(C)cccn23)n1` (centres undefined), the inhibition was -0.8% (inactive). Consider `CC(=O)c1c(C)[nH]c(C(=O)OCC(=O)Nc2cc(S(=O)(=O)N3CCCCC3)ccc2C)c1C`, for which the inhibition is -9.5% (inactive).

Consider `COc1ccc(OCCNS(=O)(=O)Cc2ccccc2)cc1`, for which the inhibition was 2.9% (inactive). Consider `CCN(CC)CCn1c(/N=C/c2cc(Br)ccc2O)nc2ccccc21`, for which the inhibition is -10.6% (inactive). The same measure, in the same setting: the result for `O=C(Nc1nccs1)c1cc(S(=O)(=O)N2CCOCC2)c(Cl)cc1Cl` reads -1% (inactive); that for `O=C1OC(/C=C/c2ccccc2)=NC/1=C/c1ccco1`, -22.3% (inactive); that for `CN1CCN(S(=O)(=O)c2cccc(C(=O)O)c2)CC1`, -1.8% (inactive).

Consider `Cc1cc(=O)oc2c(C(=O)c3ccccc3)c(OCC(N)=O)ccc12`, for which the inhibition was -4.4% (inactive).
